Results filed as inconclusive are left out. Some structures have more than one record in an assay (separate samples or runs), and their calls can disagree. Calls of active or inactive are those of the source. Rule for the calls, unless noted: active = hit-call score of the fitted dose curve at least 0.9, where 1 is the maximum; inactive = score below 0.9.

Read-out in assay [1]: Signal transducer and activator of transcription 3 (Homo sapiens) (UniProt P40763)
Put plainly: LTEA_HepaRG_STAT3: Life Technologies and Expression Analysis (LTEA) Assay for Signal transducer and activator of transcription (STAT3) using HepaRG (AID 2283529). To be noted: mRNA level, 48 h; actives raise or lower the signal. The procedure, abridged:
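Differentiated HepaRG cells, serum-free induction medium, dosed 48 h in duplicate, 8 half-log concentrations from 100 uM in 0.5% DMSO. STAT3 mRNA by qRT-PCR, normalised to ACTB, GAPDH, POLR2A; bidirectional fit versus DMSO.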

Read-out in assay [2]: solute carrier (SLCO1B1), SLCO1B1 (gene 10599)
Put plainly: LTEA_HepaRG_SLCO1B1: Life Technologies and Expression Analysis (LTEA) Assay for solute carrier (SLCO1B1) using HepaRG (AID 2283530). Particulars: mRNA level, 48 h; actives raise or lower the signal. In outline: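 SLCO1B1 transcript read by qRT-PCR (Fluidigm arrays), normalized to three housekeeping genes, after 48 h chemical exposure of HepaRG cells; bidirectional concentration-response fitting versus 0.5% DMSO baseline. Eight-point half-log series, maximum 100 uM.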

Read-out in assay [3]: sulfotransferase 2A1 (SULT2A1), SULT2A1 (gene 6822)
Put plainly: LTEA_HepaRG_SULT2A1: Life Technologies and Expression Analysis (LTEA) Assay for sulfotransferase 2A1 (SULT2A1) using HepaRG (AID 2283531). Particulars: mRNA level, 48 h; actives raise or lower the signal. The procedure, abridged:
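HepaRG, 48 h chemical exposure, 8-pt half-log curve from 100 uM in 0.5% DMSO, duplicates. Readout: TaqMan qRT-PCR of SULT2A1 mRNA, housekeeping-normalized. Bidirectional fit vs DMSO baseline.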

Read-out in assay [4]: Transforming Growth Factor (TGFA), TGFA (gene 7039)
Put plainly: LTEA_HepaRG_TGFA: Life Technologies and Expression Analysis (LTEA) Assay for Transforming Growth Factor (TGFA) using HepaRG (AID 2283532). Particulars: mRNA level, 48 h; actives raise or lower the signal. In outline:
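Differentiated HepaRG cells exposed 48 hours in serum-free induction medium, 0.5% DMSO vehicle, 8-point half-log series from 100 uM, in duplicate. TGFA mRNA by TaqMan qRT-PCR, normalised to ACTB, GAPDH, POLR2A; bidirectional fit versus DMSO.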

Read-out in assay [5]: Transforming Growth Factor (TGFB1), TGFB1 (gene 7040)
In words: LTEA_HepaRG_TGFB1: Life Technologies and Expression Analysis (LTEA) Assay for Transforming Growth Factor (TGFB1) Transporter using HepaRG (AID 2283533). To be noted: mRNA level, 48 h; actives raise or lower the signal. The procedure, abridged: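 qRT-PCR readout of TGFB1 transcript in HepaRG lysates, normalized to three housekeeping genes; gain or loss of signal fitted relative to 0.5% DMSO vehicle. Exposure: 48 h, 8-point curve from 100 uM, duplicate wells.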

Read-out in assay [6]: TIMP1, TIMP1 (gene 7076)
Put plainly: LTEA_HepaRG_TIMP1: Life Technologies and Expression Analysis (LTEA) Assay for TIMP1 using HepaRG (AID 2283534). Particulars: mRNA level, 48 h; actives raise or lower the signal. The procedure, abridged:
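HepaRG, 48 h exposure, 8-pt half-log series from 100 uM in 0.5% DMSO, duplicates; TIMP1 transcript by Fluidigm qRT-PCR, housekeeping-normalized; bidirectional curve fit vs DMSO baseline.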

Read-out in assay [7]: Tumor necrosis factor receptor 1 (TNFRSF1A), TNFRSF1A (gene 7132)
Put plainly: LTEA_HepaRG_TNFRSF1A: Life Technologies and Expression Analysis (LTEA) Assay for Tumor necrosis factor receptor 1 (TNFRSF1A) using HepaRG (AID 2283535). Particulars: mRNA level, 48 h; actives raise or lower the signal. In outline:
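HepaRG, 48 h plating then 48 h chemical exposure, serum-free induction media; 8-pt CRC from 100 uM, half-log, 0.5% DMSO vehicle, duplicates. Readout: TaqMan qRT-PCR (Fluidigm), housekeeping-gene normalized; bidirectional fit vs DMSO.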

Read-out in assay [8]: Thyroid Hormone Responsive (THRSP), THRSP (gene 7069)
Put plainly: LTEA_HepaRG_THRSP: Life Technologies and Expression Analysis (LTEA) Assay for Thyroid Hormone Responsive (THRSP) using HepaRG (AID 2283536). Particulars: mRNA level, 48 h; actives raise or lower the signal. The procedure, abridged:
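Differentiated HepaRG cells treated 48 h in serum-free induction medium with 8 half-log concentrations up to 100 uM (0.5% DMSO), duplicates. THRSP mRNA by TaqMan qRT-PCR normalised to ACTB, GAPDH, POLR2A; bidirectional fit versus DMSO.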

Read-out in assay [9]: Cellular tumor antigen p53 (Homo sapiens) (UniProt P04637)
In words: LTEA_HepaRG_TP53: Life Technologies and Expression Analysis (LTEA) Assay for Tumor Protein P53 (TP53) using HepaRG (AID 2283537). To be noted: mRNA level, 48 h; actives raise or lower the signal. In outline:
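Read-out is TP53 transcript level by microfluidic qRT-PCR, normalised to three housekeeping genes and fitted bidirectionally against DMSO. Human HepaRG cells received compounds for 48 h, highest concentration 100 uM.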

Read-out in assay [10]: UDP glucuronosyltransferase (UGT1A1), UGT1A1 (gene 54658)
In words: LTEA_HepaRG_UGT1A1: Life Technologies and Expression Analysis (LTEA) Assay for UDP glucuronosyltransferase (UGT1A1) using HepaRG (AID 2283538). To be noted: mRNA level, 48 h; actives raise or lower the signal. In outline:
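HepaRG cells, 0.5% DMSO vehicle, 48 h exposure in serum-free induction medium to 8-point half-log series topping at 100 uM, in duplicate. UGT1A1 mRNA by Fluidigm qRT-PCR, normalized to ACTB/GAPDH/POLR2A; bidirectional fit versus DMSO.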

Read-out in assay [11]: UDP glucuronosyltransferase (UGT1A6), UGT1A6 (gene 54578)
Put plainly: LTEA_HepaRG_UGT1A6: Life Technologies and Expression Analysis (LTEA) Assay for UDP glucuronosyltransferase (UGT1A6) using HepaRG (AID 2283539). Particulars: mRNA level, 48 h; actives raise or lower the signal. The procedure, abridged: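 qRT-PCR readout of UGT1A6 mRNA (normalized to ACTB/GAPDH/POLR2A) in differentiated HepaRG cells after 48 h chemical exposure; 8 concentrations, top 100 uM, half-log steps, 0.5% DMSO. Bidirectional curve fit relative to DMSO baseline.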

Read-out in assay [12]: X-box binding protein 1 (XBP1), XBP1 (gene 7494)
Put plainly: LTEA_HepaRG_XBP1: Life Technologies and Expression Analysis (LTEA) Assay for X-box binding protein 1 (XBP1) using HepaRG (AID 2283540). To be noted: mRNA level, 48 h; actives raise or lower the signal. The procedure, abridged: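 HepaRG, 48 h exposure, 8-pt half-log CRC top 100 uM, 0.5% DMSO vehicle, duplicates. Readout: TaqMan qRT-PCR of XBP1 mRNA, housekeeping-normalised (ACTB/GAPDH/POLR2A); bidirectional fit vs DMSO baseline.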

Assay [13] can be described thus: LTEA_HepaRG_LDH_cytotoxicity: Cytotoxicity Assessment in the Life Technologies and Expression Analysis (LTEA) Assay (AID 2283563; active = hit-call score of the fitted dose curve at least 0.9, where 1 is the maximum;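 for AC50: LDH activity released into spent culture medium as a marker of cell death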). The procedure, abridged:
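HepaRG (human liver line), 48 h exposure, 8-pt half-log series from 100 uM, 0.5% DMSO vehicle, duplicates. Read-out: LDH in spent medium. Positive-direction fit vs DMSO baseline.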

Assay [14] is described as follows: ATG_XTT_Cytotoxicity: Cytotoxicity Assessment in the Attagene TRANS-FACTORIAL HepG2 Assay (AID 2283584; active = hit-call score of the fitted dose curve at least 0.9, where 1 is the maximum). The procedure, abridged:
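XTT readout of cell number in transfected HepG2 cells, 24 h post-dosing; DMSO serves as negative control and baseline, with activity taken as loss of viability signal.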

A short description of assay [15]: TOX21_p53_BLA_p2_viability: Viability Assessment in the Tox21 HCT-116 p53 Agonism Beta-lactamase Assay, Phase 2 (AID 2283591; active = hit-call score of the fitted dose curve at least 0.9, where 1 is the maximum;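 note: compound exposure lasted 16 h at 37 °C; actives lower the ATP signal meaning cytotoxicity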). The procedure, abridged:
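HCT116 p53-bla cells, 4000/well, dosed after 5 h plating (217-fold dilution of DMSO stocks) and incubated 16 h at 37C. Viability taken as cellular ATP by CellTiter-Glo luminescence after 30 min RT; signal loss marks cytotoxicity.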

A short description of assay [16]: TOX21_p53_BLA_p3_viability: Viability Assessment in the Tox21 HCT-116 p53 Agonism Beta-lactamase Assay, Phase 3 (AID 2283593; active = hit-call score of the fitted dose curve at least 0.9, where 1 is the maximum;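 note: cells exposed to compound for 16 h before reading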). The procedure, abridged: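 HCT116 cells, 4000/well, dosed 5 h after plating by pin transfer (217-fold dilution from DMSO stock) and incubated 16 h at 37C, 5% CO2. Viability read as ATP luminescence with CellTiter-Glo after 30 min at room temperature.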

In assay [17] the target is Cellular tumor antigen p53 (Homo sapiens) (UniProt P04637). Put plainly: TOX21_p53_BLA_p3_ratio: Tox21 HCT-116 p53 Agonism Beta-lactamase Assay, Ratio, Phase 3 (AID 2283596; active = hit-call score of the fitted dose curve at least 0.9, where 1 is the maximum). The procedure, abridged: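 HCT116 p53-bla cells (4000/well) given compound in DMSO (217-fold dilution) after 5 h, incubated 16 h at 37C. CCF4-AM substrate 2 h at room temperature; 460/530 nm emission ratio, gain fitted against DMSO.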

Read-out in assay [18]: succinate dehydrogenase complex iron sulfur subunit B (SDHB), SDHB (gene 6390)
Put plainly: LTEA_HepaRG_SDHB: Life Technologies and Expression Analysis (LTEA) Assay for succinate dehydrogenase complex iron sulfur subunit B (SDHB) using HepaRG (AID 2283528). Particulars: mRNA level, 48 h; actives raise or lower the signal. The procedure, abridged:
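Readout is SDHB transcript level by qRT-PCR, normalised to three housekeeping genes and fitted bidirectionally against 0.5% DMSO vehicle. Human HepaRG cells were treated for 48 h at up to 100 uM.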

Assay [19] addresses Cellular tumor antigen p53 (Homo sapiens) (UniProt P04637). Put plainly: TOX21_p53_BLA_p2_ratio: Tox21 HCT-116 p53 Agonism Beta-lactamase Assay, Ratio, Phase 2 (AID 2283592; active = hit-call score of the fitted dose curve at least 0.9, where 1 is the maximum). In outline:
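In this cell-based reporter format, HCT116 cells were dosed with chemicals delivered from DMSO by 217-fold dilution and incubated 16 h at 37C. Emission at 460 and 530 nm after 2 h CCF4-AM loading provided the ratio, fitted upward versus DMSO.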

Assay [20] can be described thus: TOX21_p53_BLA_p4_viability: Viability Assessment in the Tox21 HCT-116 p53 Agonism Beta-lactamase Assay, Phase 4 (AID 2283597; active = hit-call score of the fitted dose curve at least 0.9, where 1 is the maximum;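 note: hits lower the luminescence signal meaning cytotoxicity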). The procedure, abridged: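 We seeded HCT116 p53 reporter cells at 4000/well and waited 5 h. We then added compounds in DMSO at a 217-fold dilution and incubated for 16 h. Viability was read as CellTiter-Glo luminescence after 30 min at RT.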

Sequence of Cellular tumor antigen p53 (Homo sapiens) (P04637 whole entry, looked up): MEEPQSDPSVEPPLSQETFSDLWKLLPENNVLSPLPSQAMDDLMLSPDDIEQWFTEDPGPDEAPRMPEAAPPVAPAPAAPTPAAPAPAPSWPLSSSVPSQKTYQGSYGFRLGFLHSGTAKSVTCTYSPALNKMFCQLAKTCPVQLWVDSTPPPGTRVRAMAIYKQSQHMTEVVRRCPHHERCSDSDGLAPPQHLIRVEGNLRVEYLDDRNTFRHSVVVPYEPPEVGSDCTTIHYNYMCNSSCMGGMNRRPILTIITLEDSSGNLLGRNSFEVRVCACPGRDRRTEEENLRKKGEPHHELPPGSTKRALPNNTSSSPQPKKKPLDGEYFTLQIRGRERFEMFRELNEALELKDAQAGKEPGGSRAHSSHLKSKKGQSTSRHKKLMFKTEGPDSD
Sequence of Signal transducer and activator of transcription 3 (Homo sapiens) (P40763 whole entry, looked up): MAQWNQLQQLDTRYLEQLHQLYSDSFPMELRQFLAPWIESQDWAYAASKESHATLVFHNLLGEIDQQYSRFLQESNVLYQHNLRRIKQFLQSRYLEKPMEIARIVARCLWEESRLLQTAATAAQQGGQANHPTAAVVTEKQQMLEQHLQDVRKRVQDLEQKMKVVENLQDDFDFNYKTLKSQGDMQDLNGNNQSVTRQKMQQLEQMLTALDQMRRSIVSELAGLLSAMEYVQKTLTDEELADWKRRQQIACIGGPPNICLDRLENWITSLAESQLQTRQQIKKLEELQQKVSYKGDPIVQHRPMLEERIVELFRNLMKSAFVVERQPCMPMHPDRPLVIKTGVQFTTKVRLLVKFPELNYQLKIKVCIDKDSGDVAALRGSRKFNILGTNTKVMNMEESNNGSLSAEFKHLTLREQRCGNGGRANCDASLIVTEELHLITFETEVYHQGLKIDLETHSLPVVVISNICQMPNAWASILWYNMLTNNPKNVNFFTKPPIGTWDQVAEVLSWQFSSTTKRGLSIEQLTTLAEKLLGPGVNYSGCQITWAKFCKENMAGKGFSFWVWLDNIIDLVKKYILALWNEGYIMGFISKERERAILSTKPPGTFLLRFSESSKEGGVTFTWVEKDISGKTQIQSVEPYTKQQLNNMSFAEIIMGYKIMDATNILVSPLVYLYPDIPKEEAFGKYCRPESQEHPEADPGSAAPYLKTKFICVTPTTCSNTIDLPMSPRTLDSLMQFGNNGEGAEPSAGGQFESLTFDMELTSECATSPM

By AC50 is commonly meant the concentration giving half of the maximal activity seen. Take `CC1=C2C[C@H]3[C@@H](CC=C4C[C@@H](O)CC[C@@]43C)[C@@H]2CC[C@]12O[C@@H]1C[C@H](C)CN[C@H]1[C@H]2C`: the outcome in assay [1], in [2], in [3], in [4], in [5] and in assay [6] was inactive. Also, the molecule was called inactive in [7], in assay [8], in assay [9], in assay [10], in [11] and in assay [13]. Besides, the call in assay [14], in assay [15], in assay [16] and in [17] was inactive. Besides, the AC50 in assay [12] is 25 µM (active).

Take `Cc1ccccc1CO[C@@H]1C[C@@]2(C(C)C)CC[C@]1(C)O2`: the result in assay [18], in [1], in [2], in assay [3], in assay [4] and in assay [5] was inactive. The molecule was classed as inactive in [6], in assay [7], in assay [11] and in assay [13]. Also, the AC50 is 71.7 µM (active) in [8] and 14.9 µM (active) in [10].

Regarding `Cc1cc(O)ccc1Cl`, the molecule was classed as inactive in [18], in assay [1], in assay [2], in assay [3], in assay [4] and in assay [5]. Also, the call in assay [6], in assay [7], in assay [8], in assay [9], in [10] and in assay [11] was inactive. Further, the molecule was classed as inactive in [12], in assay [13], in [14], in assay [15], in assay [19] and in assay [16]. Also, the outcome in assay [17] and in assay [20] was inactive.

For the molecule `CCC(C)c1cc([N+](=O)[O-])cc([N+](=O)[O-])c1O` (stereo not drawn), the AC50 was 0.656 µM (active) in assay [18]; 0.631 µM (active) in [1]; 2.32 µM (active) in assay [2]; 3.13 µM (active) in assay [3]; 4.14 µM (active) in assay [4]; 2.51 µM (active) in [6]. The AC50 in assay [7] is 4.74 µM (active); in assay [8] it was 1.98 µM (active); in assay [9], 1.55 µM (active); in assay [10], 1.83 µM (active); in [11], 4.17 µM (active); in [13] it was 3.73 µM (active). Moreover, the AC50 was 4.16 µM (active) in assay [19] and 0.984 µM (active) in assay [17]. The result in assay [5], in assay [14], in assay [16], in assay [17] and in assay [20] was inactive.

Take `Cc1cccc([N+](=O)[O-])c1`: the molecule was classed as inactive in assay [18], in assay [1], in assay [2], in [3], in [4] and in assay [5]. Moreover, the result in assay [6], in assay [7], in assay [8], in [9], in [10] and in assay [11] was inactive. Moreover, the outcome in [12], in assay [13], in [14], in [15], in [19] and in assay [16] was inactive. For the same molecule, the result in [17] and in assay [20] was inactive.
